Several values for one entry are separate records, joined by “and”; a condition that tells them apart may be missing. Equal entries are not always repeated. Results filed as inconclusive are left out. Activity calls are given as the source filed them. Unless noted, calls follow the shape of the dose curve; as a rule, active = well fitted curve in the direction sought with a large enough effect in the repeat runs; inconclusive = weak or mixed curves; inactive = no such curve, though single readings can be large; an effect the other way counts as inactive or inconclusive.
Legend:
[1] = qHTS assay to identify small molecule antagonists of the glucocorticoid receptor (GR) signaling pathway - cell viability counter screen (AID 720693); also: nearly all actives have a fitted effect of over 55% in size; also: potency is read from the fitted curve at half-maximal effect
[2] = qHTS assay for identifying genotoxic compounds that show differential cytotoxicity against isogenic chicken DT40 cell lines with known DNA damage response pathways - wild type cell line (AID 743012); also: nearly all actives have a fitted effect of over 60% in size; also: potency is read from the fitted curve at half-maximal effect
How it was run: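 Viability by ATP luminescence (CellTiter-Glo, 30 min RT) after 40 h compound treatment at 37 C/5% CO2, using 300 parental DNA repair-proficient DT40 cells per well.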

[3] = qHTS assay for identifying genotoxic compounds that show differential cytotoxicity against isogenic chicken DT40 cell lines with known DNA damage response pathways - Rev3 mutant cell line (AID 743014); also: nearly all actives have a fitted effect of over 55% in size; also: potency is read from the fitted curve at half-maximal effect
[4] = qHTS assay for identifying genotoxic compounds that show differential cytotoxicity against isogenic chicken DT40 cell lines with known DNA damage response pathways - Rad54/Ku70 mutant cell line (AID 743015); also: nearly all actives have a fitted effect of over 60% in size; also: potency is read from the fitted curve at half-maximal effect
[5] = qHTS assay to identify small molecule antagonists of the androgen receptor (AR) signaling pathway - cell viability counter screen (AID 743033; also: nearly all actives have a fitted effect of over 45% in size; also: potency is read from the fitted curve at half-maximal effect)
[6] = qHTS assay to identify small molecule antagonists of the androgen receptor (AR) signaling pathway using the MDA cell line - cell viability counter screen (AID 743041; also: nearly all actives have a fitted effect of over 45% in size; also: potency is read from the fitted curve at half-maximal effect)
How it was run: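 Using the breast carcinoma line MDA-kb2 AR-luc, test chemicals were co-incubated with R1881 for 16 h; CellTiter-Fluor reagent, added at 15.5 h, provided a fluorescence measure of live cells.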

[7] = molecular target: Androgen receptor (Homo sapiens) (UniProt P10275); assay: qHTS assay to identify small molecule agonists of the androgen receptor (AR) signaling pathway using the MDA cell line (AID 743040; also: nearly all actives have a fitted effect of over 20% in size)
How it was run: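 Stable MMTV-luciferase reporter in MDA-kb2 cells; note the promoter carries GR as well as AR response elements. 16 h compound treatment, 37C, 0% CO2; ONE-Glo luminescence endpoint.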

[8] = molecular target: Androgen receptor (Homo sapiens) (UniProt P10275); assay: qHTS assay to identify small molecule antagonists of the androgen receptor (AR) signaling pathway (AID 743035; active = well fitted inhibition curve with a large enough effect in the signal ratio in the repeat runs, not every such curve was filed as active; the % refers to the signal ratio; also: potency is read from the fitted curve at half-maximal effect)
How it was run: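 Antagonist mode: AR-bla HEK293 cells co-treated with test compounds and agonist R1881 for 16 h at 37C, 5% CO2. Beta-lactamase activity read as FRET fluorescence after 2 h room-temperature substrate loading.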

[9] = molecular target: Androgen receptor (Homo sapiens) (UniProt P10275); assay: qHTS assay to identify small molecule agonists of the androgen receptor (AR) signaling pathway (AID 743036; active = well fitted activation curve with a large enough effect in the signal ratio in the repeat runs, with a control signal flat, not every such curve was filed as active; the % refers to the signal ratio)
How it was run: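 Fluorescence from a beta-lactamase FRET substrate served as read-out in AR-UAS-bla GripTite HEK293 cells. Cells were treated with DMSO-dissolved compounds for 16 h at 37C, then with LiveBLAzer B/G substrate for 2 h at room temperature.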
% is scaled to controls: 0 for no effect and ±100 for the full control effect.

Androgen receptor (Homo sapiens), sequence (P10275 whole entry, looked up): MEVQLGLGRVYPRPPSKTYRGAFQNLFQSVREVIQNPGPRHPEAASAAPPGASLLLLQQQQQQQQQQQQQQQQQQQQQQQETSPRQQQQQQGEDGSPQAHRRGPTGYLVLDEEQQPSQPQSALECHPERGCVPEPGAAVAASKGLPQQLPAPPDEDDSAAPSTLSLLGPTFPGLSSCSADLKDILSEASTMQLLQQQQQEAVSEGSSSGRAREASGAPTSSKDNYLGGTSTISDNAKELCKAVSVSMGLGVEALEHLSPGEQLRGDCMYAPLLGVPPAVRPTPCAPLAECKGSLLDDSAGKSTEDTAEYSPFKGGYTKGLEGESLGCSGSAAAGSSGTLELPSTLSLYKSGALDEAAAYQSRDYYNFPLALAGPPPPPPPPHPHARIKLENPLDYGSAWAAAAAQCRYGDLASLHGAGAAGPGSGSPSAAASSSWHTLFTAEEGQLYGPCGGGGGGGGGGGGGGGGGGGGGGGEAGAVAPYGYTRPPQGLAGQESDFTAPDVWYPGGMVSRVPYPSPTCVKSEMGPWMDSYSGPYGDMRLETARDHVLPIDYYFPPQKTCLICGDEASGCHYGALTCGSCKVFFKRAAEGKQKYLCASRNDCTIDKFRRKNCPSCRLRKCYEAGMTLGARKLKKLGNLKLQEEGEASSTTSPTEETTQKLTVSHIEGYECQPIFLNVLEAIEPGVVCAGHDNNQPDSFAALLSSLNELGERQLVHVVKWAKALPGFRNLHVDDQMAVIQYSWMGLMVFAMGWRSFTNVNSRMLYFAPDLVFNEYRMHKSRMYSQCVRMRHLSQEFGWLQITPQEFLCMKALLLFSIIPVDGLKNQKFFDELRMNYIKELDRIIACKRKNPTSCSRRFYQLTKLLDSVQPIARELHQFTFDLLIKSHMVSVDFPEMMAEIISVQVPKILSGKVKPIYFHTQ

CC(Cc1ccc(OCC(=O)O)cc1)NCC(O)c1csc(C(F)(F)F)n1 (configuration not stated)
inactive: Potency [1] | Potency [2] | Potency [3] | Potency [4] | Potency [5] | Potency [6]

[F][Sn]([c]1ccccc1)([c]1ccccc1)[c]1ccccc1
active: Potency [1] 0.977 µM | Potency [2] 0.243 µM | Potency [3] 0.433 µM | Potency [4] 0.306 µM | Potency [5] 1.23 µM | Potency [6] 3.86 µM

O=Cc1ccccc1
inactive: Potency [1] | Potency [2] | Potency [3] | Potency [4] | Potency [5] | Potency [6]

C1=CCC=C1
inactive: Potency [1] | Potency [2] | Potency [3] | Potency [4] | Potency [5] | Potency [6]

CN/C(=N\[N+](=O)[O-])NCc1cnc(Cl)s1
inactive: Potency [1] | Potency [2] | Potency [3] | Potency [4] | Potency [5] | Potency [6]

COc1nc(C)nc(NC(=O)NS(=O)(=O)c2ccccc2Cl)n1
inactive: Potency [1] | Potency [2] | Potency [3] | Potency [4] | Potency [5] | Potency [6]

O=C1C(Cl)=C(Cl)C(=O)C(Cl)=C1Cl
active: Potency [1] 38.9 µM | Potency [2] 13.6 µM and 9.69 µM | Potency [3] 8.6 µM and 6.86 µM | Potency [4] 17.2 µM and 8.63 µM
inactive: outcome [7]

CCC1(CC)C(=O)N=C(O)NC1=O
inactive: Potency [1] | Potency [2] | Potency [3] | Potency [4] | Potency [5] | Potency [6]

CCCCn1cc[n+](C)c1 (tested in a mixture with another compound)
inactive: Potency [1] | Potency [2] | Potency [3] | Potency [4] | Potency [5] | Potency [6]

CC1(C)[C@H](/C=C2\CCSC2=O)[C@@H]1C(=O)OCc1coc(Cc2ccccc2)c1
inactive: Potency [1] | Potency [5] | Potency [6]
active: Potency [2] 6.86 µM | Potency [3] 5.45 µM | Potency [4] 10.9 µM

CC(C)N(C(=O)CCl)c1ccccc1
active: Potency [1] 54.9 µM | Potency [2] 21.7 µM and 17.2 µM | Potency [3] 2.17 µM and 3.86 µM | Potency [4] 9.69 µM and 7.7 µM | Potency [8] 8.71 µM and 6.92 µM
inactive: outcome [9] | outcome [7]

ClC1=C(Cl)[C@]2(Cl)[C@@H]3[C@H]4C[C@H]([C@@H]5O[C@H]45)[C@@H]3[C@@]1(Cl)C2(Cl)Cl
inactive: Potency [1] | Potency [5] | Potency [6]
active: Potency [2] 29.8 µM and 27.3 µM | Potency [3] 9.68 µM | Potency [4] 17.2 µM

CCn1cc[n+](C)c1 (tested in a mixture with another compound)
inactive: Potency [1] | Potency [2] | Potency [3] | Potency [4] | Potency [5] | Potency [6]

CCC(C)Nc1c([N+](=O)[O-])cc(C(C)(C)C)cc1[N+](=O)[O-] (configuration not stated)
inactive: Potency [1] | Potency [2] | Potency [3] | Potency [4] | Potency [5] | Potency [6]

CC(Cl)CCl (configuration not stated)
inactive: Potency [1] | Potency [2] | Potency [3] | Potency [4] | Potency [6]

O=C1C2(Cl)C3(Cl)C4(Cl)C(Cl)(Cl)C5(Cl)C3(Cl)C1(Cl)C5(Cl)C24Cl (configuration not stated)
active: Potency [1] 24.1 µM | Potency [2] 30.1 µM and 29.3 µM | Potency [3] 13.5 µM and 32.9 µM | Potency [4] 19 µM and 26.1 µM | Potency [8] 23.5 µM
inactive: outcome [7]

O=P(Cl)(Cl)Cl
inactive: Potency [1] | Potency [2] | Potency [3] | Potency [4] | Potency [5] | Potency [6]

O=S(=O)(O)F
inactive: Potency [1] | Potency [2] | Potency [3] | Potency [4] | Potency [5] | Potency [6]

O=c1c2ccccc2c(=O)c2c1cc(Cl)c1[nH]c3c([nH]c12)c(Cl)cc1c(=O)c2ccccc2c(=O)c13
inactive: Potency [1] | Potency [2] | Potency [3] | Potency [4] | Potency [5] | Potency [6]

[O-][Cl+3]([O-])([O-])O
inactive: Potency [1] | Potency [2] | Potency [3] | Potency [4] | Potency [5] | Potency [6]

Clc1c(Cl)c(Cl)c(Cl)c(Cl)c1Cl
inactive: viability change, negative = cytotoxic [1] -7.19% [at 7.04 µM] | activity change, negative = cytotoxicity [2] 20.8% [at 8.52 µM] | activity, negative = cytotoxicity [3] 6.09% [at 8.53 µM] | activity change, negative = cytotoxicity [4] -2.7% [at 8.55 µM] | viability change, negative = cytotoxic [6] -2.06% [at 8.47 µM]

CC1(C)C(C=C(Cl)Cl)C1C(=O)OC(C#N)c1ccc(F)c(Oc2ccccc2)c1 (configuration not stated)
inactive: Potency [1] | Potency [2] | Potency [3] | Potency [5] | Potency [6]

CCN(CC)Cc1nccn1-c1ccc([N+](=O)[O-])cc1C(=O)c1ccccc1Cl
active: Potency [2] 29.8 µM | Potency [3] 29.8 µM
inactive: Potency [1] | Potency [5] | Potency [6]

N#Cc1c2ccccc2cc2ccccc12
inactive: Potency [1] | Potency [3] | Potency [4] | Potency [5] | outcome [7] | Potency [6]

Cc1ccc(C)c2ccccc12
inactive: Potency [1] | Potency [3] | Potency [4] | Potency [5] | Potency [8] | outcome [9] | outcome [7] | Potency [6]

C=CC(=C)C
active: Potency [3] 21.7 µM | Potency [4] 24.3 µM
inactive: Potency [1] | Potency [5]

C=Cc1cccc(CCl)c1
inactive: Potency [1] | Potency [2] | Potency [4] | Potency [5] | Potency [6]

c1csc(-c2ccc(-c3cccs3)s2)c1
inactive: Potency [1] | Potency [5] | Potency [6]
active: Potency [2] 68.6 µM

CCOP(=O)(Sc1ccccc1)Sc1ccccc1
active: Potency [2] 24.3 µM
inactive: Potency [1] | Potency [3] | Potency [4] | Potency [6]

O=c1[nH]c(Cl)c(Cl)cc1Cl
inactive: Potency [1] | Potency [3] | Potency [4] | Potency [5] | outcome [7] | Potency [6]
